Assay outcomes deposited in PubChem by National Center for Advancing Translational Sciences (NCATS).
GLP-1R inv ag – GLP-1 receptor (human) inverse agonism. Potency, µM (highest dose often 38.3 µM), without a hit: top-dose activity change, negative = inhibition, hits mostly inhibitors. HEK293 GLP-1R CRE-luciferase, luminescence, 24 h; GLP-1R form is constitutively active. 1.6% of 410,000 active. AID 624417; further: on the % scale 0 is the no-effect control and ±100 the full control effect; nearly all actives have a fitted effect of over 55% in size
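HEK293 cells stably co-expressing a cAMP-responsive luciferase reporter and constitutively active GLP-1R were seeded, incubated 12 h, then exposed to compounds for 24 h at 37 C. Luminescence was read 12 min after detection reagent; inverse agonists lower signal.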
GLP1R ag – GLP-1 receptor (human) agonism; HEK293 GLP-1R CRE-luciferase, luminescence, 4-6 h; cells express a hypersensitive GLP-1R form; Potency, µM (doses to about 45.6 µM), without a hit: at the top dose activation, usual class: activators; 0.007% of 380,000 active; further: % of control where 0% means no effect
PTHR1 ag – PTHR1 (human) receptor agonism. Q03431. HEK293 GP2 PTHR1 cells, GloSensor cAMP luminescence, 1 h. Potency, µM (series often up to 115 µM), for the others: at the top dose activation, most hits filed as activators. 0.075% of 410,000 active. AID 743266; further: nearly all actives have a fitted effect of over 55% in size
Target sequence (Q03431 whole entry, looked up): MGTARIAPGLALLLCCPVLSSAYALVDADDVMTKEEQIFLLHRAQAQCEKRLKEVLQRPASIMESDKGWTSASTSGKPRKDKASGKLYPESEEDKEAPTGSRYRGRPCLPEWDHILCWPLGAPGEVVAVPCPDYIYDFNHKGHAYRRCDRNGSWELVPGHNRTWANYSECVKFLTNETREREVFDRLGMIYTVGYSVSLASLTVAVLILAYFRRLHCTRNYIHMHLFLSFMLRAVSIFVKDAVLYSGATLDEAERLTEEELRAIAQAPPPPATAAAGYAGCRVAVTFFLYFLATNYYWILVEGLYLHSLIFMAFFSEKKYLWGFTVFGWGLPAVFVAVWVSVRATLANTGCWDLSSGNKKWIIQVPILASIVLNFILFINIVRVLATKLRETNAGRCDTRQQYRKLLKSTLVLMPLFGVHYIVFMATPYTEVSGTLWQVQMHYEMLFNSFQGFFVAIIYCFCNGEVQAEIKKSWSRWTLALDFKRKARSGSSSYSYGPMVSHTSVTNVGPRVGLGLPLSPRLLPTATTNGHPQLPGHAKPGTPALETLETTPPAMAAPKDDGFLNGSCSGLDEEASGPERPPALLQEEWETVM
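HEK-293-derived GP2 cells expressing PTHR1 and a GloSensor cAMP reporter, 3,000/well, plated overnight, given luciferin plus IBMX (each 0.5 mM as added) for 1 h at 37 °C, then compound for 1 h at 37 °C. Luminescence was read after 15 min at room temperature.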
ALOX12 inh – blocks human arachidonate 12S-lipoxygenase | P18054 | purified 12hLO, xylenol orange hydroperoxide absorbance | Potency, µM (top dose mostly 108 µM), for the others: top-dose activity change, negative = inhibition, hits mostly inhibitors | 1.1% of 580,000 active; further: on the % scale 0 is the no-effect control and ±100 the full control effect
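Purified human 12hLO (150 nM final) in 25 mM Hepes, 0.01% Triton X-100, pH 7.0 was preincubated 15 min at room temperature with compound. Then 40 uM arachidonic acid was added, 30 min. Hydroperoxide was read by Fe-XO absorbance ratio 573/405 nm.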
Glioma ERSR ind – induces the endoplasmic reticulum stress response in human glioma cells. U87-MG GRP78 promoter luciferase reporter, 16 h. Potency, µM, inactives show top-dose activation, usual class: activators. AID 602332. 0.02% of 420,000 active; further: series mostly up to about 76 µM; % of control where 0% means no effect; nearly all actives have a fitted effect of over 35% in size
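Stably transfected U87-MG human glioma cells carrying a GRP78-based luminescent sensor were seeded at 1000 cells/well, pin-dosed with compounds and incubated 16 h. Luciferase reagent was then added, and end-point luminescence was read after 10 min at room temperature.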
GLS inhibitor – inhibitors of human glutaminase (GLS). O94925. GLS enzymatic activity, qHTS titration. Potency, µM (series often up to 45.5 µM), inactives show at the highest dose activity change, negative = inhibition, actives largely listed as inhibitors. 0.21% of 410,000 active. AID 624170; further: on the % scale 0 is the no-effect control and ±100 the full control effect
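Compounds were pin-transferred onto hKGA, after which L-glutamine (1 mM solution) and a detection mix of glutamate oxidase, HRP and Amplex Red were added. Initial and 30 min RT fluorescence reads were collected.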
Starred values were filed as active, the others as inactive; i = inactive; ? = inconclusive; / = no result shown; ! = not confirmed by another sample; [ ] = another dose, or the depositor's remark. Most compounds without a hit are left out; they make up all but 2.3% or so of the library. The call rests on the fitted dose curve; in most records, active means well fitted curve in the direction sought with a large enough effect; inconclusive means small, poorly fitted or top-dose-only effect, or another doubt; inactive means no such curve, though single readings can be large; an effect the other way counts as inactive or inconclusive. Potency means the concentration at half of the fitted maximal effect.

SMILES	GLP-1R inv ag	GLP1R ag	PTHR1 ag	ALOX12 inh	Glioma ERSR ind	GLS inhibitor
Cc1ccc(S(=O)c2ccc([N+](=O)[O-])c3nonc23)cc1 (configuration not stated)	-22%	0%	-42%	2µM*	-4%	?
Cc1cccc(NC(=S)NCCSc2ccc(Cl)cc2)c1	?	15%	-35%	?	-2%	-11%
Cc1oc2ncn(C)c(=O)c2c1C(=O)NC(C)c1ccccc1 (configuration not stated)	27%	/	?	-5%	-1%	11µM*
O=C(Cc1ccc(F)cc1)N1CCC2(CC1)NC(=O)N(c1ccccc1Cl)N2	/	/	/	1.3µM*	/	/
COc1ccc(Cl)cc1NC(=O)CSc1nc(=O)n(CCN(C)C)c2c1CCCC2	11µM*	-1%	i	4%	-5%	11%
CC1(C)Cc2c(ccc3ccccc23)C(=O)N1	?	-13%	-3%	-15%	-4%	-14%
CCCc1nc2ccccc2n1CC(O)c1ccc(F)cc1 (configuration not stated)	/	/	/	-5%	/	/
O=C1[C@H]2[C@@H](c3ccc(Cl)cc3)N3C(=O)N(c4cccc(Cl)c4)C(=O)[C@@]3(Cc3ccc(Cl)cc3)[C@H]2C(=O)N1C1CCCCC1	4µM*	-6%	i	2%	-4%	4%
CC(C)C(NC(=O)CSc1nc2cc([N+](=O)[O-])ccc2o1)c1ccccc1 (configuration not stated)	/	/	/	-38%	/	/
COc1ccc(C(=O)COC(=O)Cc2coc3cc4c(cc23)CCC4)cc1OC	/	/	/	45%	/	/
CC(C)C(C#CCN1CCCCC1)(c1ccccc1)c1ccccc1	/	/	/	20µM*	/	/
CC(C)Cn1c(-c2ccc(F)cc2)n[nH]c1=S	-11%	13%	i	?	-4%	-19%
CC1=CN2C(=N)/C(=C/c3ccco3)C(=O)N=C2S1	12%	-6%	-36%	0%	-11%	-4%
CCCCOP(=O)(OCCCC)C1(NS(=O)(=O)c2ccccc2)C=CC(=O)c2ccccc21 (configuration not stated)	-29%	-5%	-32%[57.5 µM]	16µM*	1%	12%
COc1cc(-c2cc(=O)c3c(O)c(OC)c(OC)c(O)c3o2)ccc1O	33%	21%	2%	?	14%	2.8µM*
Cc1ccc2oc(-c3cccc(F)c3)cc(=O)c2c1	/	/	/	0%	/	/
Cc1cc(C)c2c(c1)NC(C(=O)O)C1CC=CC21 (configuration not stated)	-4%	6%	-11%	7.9µM*	-4%	10µM*
COc1cc(C(c2c(C(=O)O)[nH]c3ccccc23)c2c(C(=O)O)[nH]c3ccccc23)ccc1OCc1ccccc1	?	-1%	i	28µM*	-1%	?
O=C(OCC(=O)N1CCCc2ccccc21)c1ccccc1NS(=O)(=O)c1ccc(F)cc1	/	/	/	-14%	/	/
O=C(CN1CCN(S(=O)(=O)N2CCCCC2)CC1)Nc1ccc(Cl)c(Cl)c1	8.9µM*	10%	-27%	-8%	-4%	-6%
CCN1CCN(Cc2ccc(CNC(=O)CC(F)(F)F)cc2)CC1	/	/	/	6%	/	/
Cc1cccc(NC(=S)NC(=O)c2cccs2)n1	10µM*	?	i	16%	4%	19%
O=C1CC2CCN(C(=O)c3ccc(F)cc3)CC2CCN1 (configuration not stated)	/	/	/	-8%[12.5 µM]	/	/
CCOC(=O)c1cc(S(=O)(=O)Nc2ccc(OCc3ccccc3)cc2)[nH]n1	/	/	/	8.9µM*	/	/
